In PubChem BioAssay AID651871 (Sanford-Burnham Center for Chemical Genomics, 2012) one finds activity (protection/inhibition) data, which are given here for three compounds.

This test has as its system HL-1. As to the kind of experiment: protection of cardiomyocytes from stress damage, SAR follow-up, cell-based, panel, H9c2 and HL-1, ATP luminescence, set 2 (AID 651871).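 Also: cells exposed to stressor for 2 h before ATP readout; reference of the scale not given here.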 Particulars: H9c2/HL-1 cardiomyocytes, 2-deoxyglucose stress, with 2-deoxyglucose.
Where [1] appears, read: run 9, at 79 µM (top of the series).

The structures appear in SMILES notation.

`CCOC(=O)c1cccc(NC(=O)CNC(=O)c2cc(-c3cc(OC)c(OC)c(OC)c3)nc3ccccc23)c1`: the activity (protection/inhibition) under setting [1] worked out at 91.8%. Turning to `COc1ccc2c(c1OC)C(=O)N1c3ccccc3C(=O)N(Cc3cccc(Cl)c3Cl)C21` (stereo not given), the activity (protection/inhibition) is 50.7% (run 9, at 19.8 µM (top of the series)); 55.4% (run 9, at 39.5 µM (top of the series)); -7.08% under setting [1]. In the case of `COc1ccc2nc(-c3cc(OC)c(OC)c(OC)c3)cc(C(=O)NCC(=O)Nc3ccc(C(C)=O)cc3)c2c1`, the activity (protection/inhibition) under setting [1] was 90%.
